Reference: the supplement of paper PMC10849652
The full data set covers some 7,900 targets. This sample favours those with a hit. About 0.6% of all pairs of compound and target were hits.

Tests used:
Assay in all cases: log2 fold change, soluble protein after heating vs DMSO (PISA); higher = thermal stabilisation; K562 cells, 10 uM, 30 min; active = over 0.2 and 3.5 SD of the protein, either way, in both replicates (recomputed)
ZNF217 = ZNF217 (UniProt O75362)
Procedure, shortened: (§1)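 K562 cells at 2×10^6 cells/mL were treated with 10 μM compound for 30 min. Aliquots were heated for 3 min across 48°C-58°C, pooled, and extracted in PBS with 0.5% NP-40 at 4°C; soluble protein was the supernatant after 21,000xg for 90 min. Soluble protein was quantified by TMTpro 16plex LC-MS/MS with channel sums equalised, and reported as log2 fold change in thermal stability against DMSO controls, with values from duplicates.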

ZNF239 = ZNF239 (UniProt Q16600)
Procedure, shortened: as §1

ZNF277 = ZNF277 (UniProt Q9NRM2)
Procedure, shortened: as §1

ZNF579 = ZNF579 (UniProt Q8NAF0)
Procedure, shortened: as §1

ZNF580 = ZNF580 (UniProt Q9UK33)
Procedure, shortened: as §1

ZNF609 = ZNF609 (UniProt O15014)
Procedure, shortened: as §1

ZNF622 = ZNF622 (UniProt Q969S3)
Procedure, shortened: as §1

ZRANB2 = ZRANB2 (UniProt O95218)
Procedure, shortened: as §1

ZNF511 isoform 1 = ZNF511 isoform 1 (UniProt Q8NB15)
Procedure, shortened: as §1

Measured: log2 fold change

ZNF579, sequence (Q8NAF0 whole entry, looked up): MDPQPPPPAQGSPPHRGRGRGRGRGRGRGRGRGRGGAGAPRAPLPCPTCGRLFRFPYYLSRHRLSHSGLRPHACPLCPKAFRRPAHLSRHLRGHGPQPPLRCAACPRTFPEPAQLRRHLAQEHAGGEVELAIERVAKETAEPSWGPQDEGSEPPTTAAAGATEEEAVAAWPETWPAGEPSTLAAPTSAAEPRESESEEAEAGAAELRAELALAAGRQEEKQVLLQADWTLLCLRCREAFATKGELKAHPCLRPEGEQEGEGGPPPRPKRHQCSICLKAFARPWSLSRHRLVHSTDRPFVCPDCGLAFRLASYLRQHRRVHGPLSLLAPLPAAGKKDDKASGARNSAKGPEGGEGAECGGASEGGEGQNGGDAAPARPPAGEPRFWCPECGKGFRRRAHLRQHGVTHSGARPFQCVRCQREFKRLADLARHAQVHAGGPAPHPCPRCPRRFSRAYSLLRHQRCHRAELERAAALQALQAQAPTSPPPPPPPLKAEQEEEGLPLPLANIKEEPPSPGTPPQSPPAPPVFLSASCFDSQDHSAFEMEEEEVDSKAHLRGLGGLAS
ZNF239, sequence (Q16600 whole entry, looked up): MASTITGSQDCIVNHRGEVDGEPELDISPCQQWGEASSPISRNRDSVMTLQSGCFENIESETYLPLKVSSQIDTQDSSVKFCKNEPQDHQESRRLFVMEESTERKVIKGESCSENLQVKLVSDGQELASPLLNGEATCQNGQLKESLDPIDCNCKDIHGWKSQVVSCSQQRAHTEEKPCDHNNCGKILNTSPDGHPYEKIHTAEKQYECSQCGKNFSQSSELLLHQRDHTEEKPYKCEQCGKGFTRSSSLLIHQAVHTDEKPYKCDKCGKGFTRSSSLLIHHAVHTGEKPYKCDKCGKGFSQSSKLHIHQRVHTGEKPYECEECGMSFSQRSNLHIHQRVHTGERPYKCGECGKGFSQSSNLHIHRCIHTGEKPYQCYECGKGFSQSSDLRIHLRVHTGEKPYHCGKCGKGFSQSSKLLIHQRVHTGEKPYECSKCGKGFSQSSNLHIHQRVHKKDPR
ZNF217, sequence (O75362 whole entry, looked up): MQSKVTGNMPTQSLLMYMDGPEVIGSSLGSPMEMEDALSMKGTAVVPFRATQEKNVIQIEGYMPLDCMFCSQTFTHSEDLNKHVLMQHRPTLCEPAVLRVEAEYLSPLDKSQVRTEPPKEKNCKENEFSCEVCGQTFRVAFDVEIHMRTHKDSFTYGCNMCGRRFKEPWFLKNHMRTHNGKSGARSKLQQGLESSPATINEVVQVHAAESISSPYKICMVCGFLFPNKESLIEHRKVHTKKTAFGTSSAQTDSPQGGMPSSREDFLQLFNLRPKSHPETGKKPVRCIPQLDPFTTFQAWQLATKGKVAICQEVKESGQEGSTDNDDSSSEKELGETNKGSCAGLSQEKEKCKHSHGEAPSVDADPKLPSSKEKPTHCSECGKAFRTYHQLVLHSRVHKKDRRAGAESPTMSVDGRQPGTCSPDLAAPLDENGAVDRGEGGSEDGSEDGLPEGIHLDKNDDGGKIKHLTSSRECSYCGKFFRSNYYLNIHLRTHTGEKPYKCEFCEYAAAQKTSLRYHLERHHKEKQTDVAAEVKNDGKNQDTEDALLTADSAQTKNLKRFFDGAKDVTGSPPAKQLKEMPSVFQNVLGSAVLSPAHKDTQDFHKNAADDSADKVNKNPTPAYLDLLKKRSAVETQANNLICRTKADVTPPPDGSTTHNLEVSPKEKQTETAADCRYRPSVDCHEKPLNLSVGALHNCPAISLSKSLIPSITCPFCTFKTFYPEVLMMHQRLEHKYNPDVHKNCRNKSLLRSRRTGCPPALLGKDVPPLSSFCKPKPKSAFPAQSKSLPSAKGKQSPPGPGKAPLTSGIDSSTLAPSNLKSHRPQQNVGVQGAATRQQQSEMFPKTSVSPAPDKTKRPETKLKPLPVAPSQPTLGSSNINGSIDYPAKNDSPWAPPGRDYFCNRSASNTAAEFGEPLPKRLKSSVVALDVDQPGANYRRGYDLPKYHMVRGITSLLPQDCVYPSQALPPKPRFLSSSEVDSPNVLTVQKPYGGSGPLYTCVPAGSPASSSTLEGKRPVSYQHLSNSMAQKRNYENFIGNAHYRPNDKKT
ZRANB2, sequence (O95218 whole entry, looked up): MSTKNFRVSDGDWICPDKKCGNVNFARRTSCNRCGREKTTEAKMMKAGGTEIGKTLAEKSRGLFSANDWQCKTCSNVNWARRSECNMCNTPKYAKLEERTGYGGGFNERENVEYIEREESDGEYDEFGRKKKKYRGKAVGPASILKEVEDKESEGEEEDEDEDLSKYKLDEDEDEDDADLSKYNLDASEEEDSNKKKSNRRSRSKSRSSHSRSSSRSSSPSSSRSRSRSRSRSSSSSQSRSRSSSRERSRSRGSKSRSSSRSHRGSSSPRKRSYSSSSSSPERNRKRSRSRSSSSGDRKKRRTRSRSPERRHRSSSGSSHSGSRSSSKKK
ZNF609, sequence (O15014 whole entry, looked up): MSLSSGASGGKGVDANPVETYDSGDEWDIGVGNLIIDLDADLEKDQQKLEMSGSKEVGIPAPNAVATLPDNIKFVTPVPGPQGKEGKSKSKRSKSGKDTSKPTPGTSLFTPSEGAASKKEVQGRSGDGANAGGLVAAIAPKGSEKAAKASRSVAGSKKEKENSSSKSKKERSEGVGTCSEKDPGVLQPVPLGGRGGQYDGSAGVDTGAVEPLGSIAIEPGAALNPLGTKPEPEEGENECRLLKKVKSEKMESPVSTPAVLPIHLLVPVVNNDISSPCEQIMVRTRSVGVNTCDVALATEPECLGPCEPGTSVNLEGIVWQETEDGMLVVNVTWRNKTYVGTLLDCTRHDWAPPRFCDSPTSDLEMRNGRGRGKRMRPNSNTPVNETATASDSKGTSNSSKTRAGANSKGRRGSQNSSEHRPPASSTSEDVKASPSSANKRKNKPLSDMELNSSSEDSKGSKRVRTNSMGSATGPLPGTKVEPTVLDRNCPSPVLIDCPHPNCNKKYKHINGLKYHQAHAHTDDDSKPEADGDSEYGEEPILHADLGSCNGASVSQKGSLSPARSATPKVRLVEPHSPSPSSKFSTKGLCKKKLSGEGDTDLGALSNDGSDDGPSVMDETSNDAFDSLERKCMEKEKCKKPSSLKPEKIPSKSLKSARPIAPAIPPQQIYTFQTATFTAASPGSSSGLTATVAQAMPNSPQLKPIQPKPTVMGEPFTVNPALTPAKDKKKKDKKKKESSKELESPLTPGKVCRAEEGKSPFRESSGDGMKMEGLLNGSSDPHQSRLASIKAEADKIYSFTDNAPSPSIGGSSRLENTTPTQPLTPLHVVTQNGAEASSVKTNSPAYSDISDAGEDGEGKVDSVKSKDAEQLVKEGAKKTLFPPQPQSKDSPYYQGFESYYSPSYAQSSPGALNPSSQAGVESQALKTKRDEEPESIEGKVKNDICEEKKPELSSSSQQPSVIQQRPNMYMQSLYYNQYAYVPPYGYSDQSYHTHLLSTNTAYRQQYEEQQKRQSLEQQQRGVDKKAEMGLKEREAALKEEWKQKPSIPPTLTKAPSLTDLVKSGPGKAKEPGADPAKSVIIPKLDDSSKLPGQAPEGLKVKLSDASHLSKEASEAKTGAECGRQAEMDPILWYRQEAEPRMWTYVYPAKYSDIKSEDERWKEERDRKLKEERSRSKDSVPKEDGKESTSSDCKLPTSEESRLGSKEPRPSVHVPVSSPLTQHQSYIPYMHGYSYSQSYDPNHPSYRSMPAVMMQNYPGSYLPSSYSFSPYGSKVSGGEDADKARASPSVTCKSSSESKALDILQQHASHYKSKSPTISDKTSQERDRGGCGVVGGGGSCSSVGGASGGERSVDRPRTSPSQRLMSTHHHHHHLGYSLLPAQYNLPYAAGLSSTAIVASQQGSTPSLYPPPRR
ZNF580, sequence (Q9UK33 whole entry, looked up): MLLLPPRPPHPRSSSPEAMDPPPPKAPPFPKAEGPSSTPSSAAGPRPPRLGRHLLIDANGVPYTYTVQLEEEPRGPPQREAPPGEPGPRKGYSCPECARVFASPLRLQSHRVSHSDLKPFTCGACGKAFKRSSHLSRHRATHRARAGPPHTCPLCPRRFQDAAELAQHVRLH
ZNF277, sequence (Q9NRM2 whole entry, looked up): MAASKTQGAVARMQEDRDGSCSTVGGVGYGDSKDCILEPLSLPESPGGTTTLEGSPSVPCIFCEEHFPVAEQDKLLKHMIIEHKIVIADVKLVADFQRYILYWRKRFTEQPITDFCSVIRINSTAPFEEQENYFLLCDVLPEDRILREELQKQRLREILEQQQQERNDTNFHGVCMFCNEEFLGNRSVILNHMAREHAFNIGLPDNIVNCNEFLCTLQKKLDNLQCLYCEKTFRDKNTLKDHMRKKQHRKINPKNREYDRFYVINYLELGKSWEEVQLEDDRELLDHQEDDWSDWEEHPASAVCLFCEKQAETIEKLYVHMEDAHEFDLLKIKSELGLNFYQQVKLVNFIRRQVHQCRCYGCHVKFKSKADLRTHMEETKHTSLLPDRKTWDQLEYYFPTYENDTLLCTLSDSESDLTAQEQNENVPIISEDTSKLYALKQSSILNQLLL
ZNF622, sequence (Q969S3 whole entry, looked up): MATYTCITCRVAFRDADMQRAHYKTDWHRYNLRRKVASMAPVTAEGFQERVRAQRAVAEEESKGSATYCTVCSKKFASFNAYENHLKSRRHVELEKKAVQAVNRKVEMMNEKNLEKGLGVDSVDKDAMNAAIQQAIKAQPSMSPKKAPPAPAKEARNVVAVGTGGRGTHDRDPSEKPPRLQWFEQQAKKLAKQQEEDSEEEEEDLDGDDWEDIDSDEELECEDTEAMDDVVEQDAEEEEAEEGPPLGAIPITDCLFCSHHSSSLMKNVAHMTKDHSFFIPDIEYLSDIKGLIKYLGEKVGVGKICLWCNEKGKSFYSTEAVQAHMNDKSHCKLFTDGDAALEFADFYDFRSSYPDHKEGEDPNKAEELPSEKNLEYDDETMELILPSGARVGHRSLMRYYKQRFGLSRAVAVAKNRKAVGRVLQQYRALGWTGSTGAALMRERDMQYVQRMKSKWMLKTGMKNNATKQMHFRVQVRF

C[C@@H](Oc1cc(-c2cnn(C3CCNCC3)c2)cnc1N)c1c(Cl)ccc(F)c1Cl [crizotinib]
inactive: ZNF217 -0.121 | ZNF239 -0.124 | ZNF277 -0.181 | ZNF579 0.112 | ZNF580 0.164 | ZNF609 -0.113 | ZNF622 -0.029 | ZRANB2 0.014

Cc1cc(Nc2cc(CN3CCOCC3)c3nc(C)c(Cc4ccc(Cl)cc4F)n3n2)n[nH]1 [gandotinib]
inactive: ZNF217 -0.098 | ZNF239 -0.267 | ZNF277 0.041 | ZNF579 0.036 | ZNF580 0.041 | ZNF609 -0.073 | ZNF622 0.075 | ZRANB2 0.064

CC(C)N(C[C@H]1O[C@@H](n2cnc3c(N)ncnc32)[C@H](O)[C@@H]1O)[C@H]1C[C@@H](CCc2nc3cc(C(C)(C)C)ccc3[nH]2)C1 [pinometostat]
inactive: ZNF217 0.002 | ZNF239 -0.008 | ZNF277 0.267 | ZNF579 0.02 | ZNF580 -0.072 | ZNF609 0.03 | ZNF622 0.014 | ZRANB2 0.012

COc1ccc(Cn2ccc3ccc(C(=O)NO)cc32)cc1
inactive: ZNF217 -0.024 | ZNF239 -0.178 | ZNF277 -0.073 | ZNF579 0.056 | ZNF580 -0.134 | ZNF609 -0.034 | ZNF622 -0.033 | ZRANB2 -0.022

Cc1ccc(NC(=O)c2cccc(C(C)(C)C#N)c2)cc1Nc1ccc2ncn(C)c(=O)c2c1
inactive: ZNF217 0.075 | ZNF239 -0.002 | ZNF511 isoform 1 -0.026 | ZNF579 0.043 | ZNF580 -0.174 | ZNF609 -0.046 | ZNF622 0.048 | ZRANB2 0.034

COC(=O)N[C@@H](C)CNc1nccc(-c2cn(C(C)C)nc2-c2cc(Cl)cc(NS(C)(=O)=O)c2F)n1 [encorafenib]
inactive: ZNF217 -0.054 | ZNF277 -0.259 | ZNF511 isoform 1 -0.03 | ZNF579 -0.187 | ZNF580 0.143 | ZNF609 -0.082 | ZNF622 0.01 | ZRANB2 -0.066

Cc1ccc(-n2nc(C(C)(C)C)cc2NC(=O)Nc2ccc(OCCN3CCOCC3)c3ccccc23)cc1 [doramapimod]
inactive: ZNF217 -0.027 | ZNF239 0.069 | ZNF277 0.123 | ZNF579 0.11 | ZNF580 0.165 | ZNF609 0.036 | ZNF622 0.009 | ZRANB2 -0.014
